PubChem BioAssay AID588519 (ICCB-Longwood Screening Facility, Harvard Medical School, 2011)
The whole screen tested about 150,000 compounds, of which about 1,000 (0.67%) were called active. Rule as the data show it: active = % elongation below about 90%; inactive = the rest, inconclusive results apart. Many of the other results were omitted from the sample, so actives are more common in it than they were.

Biological target: Genome polyprotein (Poliovirus type 1 (strain Mahoney)) (UniProt P03300)
Sequence (P03300 1749-2209 limits assumed): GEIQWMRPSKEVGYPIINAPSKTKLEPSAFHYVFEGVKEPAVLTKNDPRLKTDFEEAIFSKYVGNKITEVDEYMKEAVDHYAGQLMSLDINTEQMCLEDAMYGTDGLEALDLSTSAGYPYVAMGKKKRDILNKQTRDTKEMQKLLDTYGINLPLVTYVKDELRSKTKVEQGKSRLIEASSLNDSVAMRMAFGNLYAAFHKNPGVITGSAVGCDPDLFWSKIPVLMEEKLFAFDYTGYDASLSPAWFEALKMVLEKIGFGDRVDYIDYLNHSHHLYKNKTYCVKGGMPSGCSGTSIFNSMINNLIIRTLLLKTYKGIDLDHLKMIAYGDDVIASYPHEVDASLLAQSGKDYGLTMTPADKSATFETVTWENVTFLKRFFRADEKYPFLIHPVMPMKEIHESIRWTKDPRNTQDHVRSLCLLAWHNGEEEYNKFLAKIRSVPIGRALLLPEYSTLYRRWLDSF
Assay: poliovirus RdRp elongation inhibitors, primary screen, biochemical, fluorescence polarization, total intensity (AID 588519); as to z-score: compound at 16.7 µg/mL
Details: poliovirus polymerase elongation, stronger effect = lower value; for % elongation: compound at 16.7 µg/mL; for z-score: measured here: FP z-score
[1] = measured here: total intensity read-out

| Structure (SMILES) | % elongation | z-score | % elongation [1] [%] |
| --- | --- | --- | --- |
| CCN(CC)S(=O)(=O)c1cc(C(=O)N2CCN(Cc3ccc4c(c3)OCO4)CC2)ccc1Cl | 109% (inactive) | 0.8 | 109 |
| COc1ccc(Cc2nnc(SCC(=O)Nc3ccc(S(=O)(=O)N4CCCCCC4)cc3)o2)cc1 | 104% (inactive) | 0.4 | 102 |
| CC(NC(=O)C1CCCN1C(=O)c1cccs1)c1ccc(-n2ccnc2)cc1 (stereo not given) | 100% (inactive) | -0.2 | 104 |
| Cc1ccc(Cn2nc(C)c(/C=C/C(=O)OCc3nc4ccccc4c(=O)n3CC#N)c2C)cc1 | 108% (inactive) | 0.9 | 119 |
| CCCC(=O)Nc1ccc(C(=O)CSc2nnc(Cc3ccccc3)o2)cc1 | 106% (inactive) | 0.3 | 106 |
| N#CSc1ccc(N)c(Br)c1 | 75% (active) | -3.8 | 83 |
| CCOc1ccccc1CNC(=O)Nc1cn(CC(C)C)c(=O)c2ccccc12 | 28% (active) | -6 | 48 |
| CN=C(Cl)c1cccs1 | 99% (inactive) | -0.6 | 101 |
| COc1cc(OC)c(N(C)C(=O)c2ccc3c(=O)n4c(nc3c2)CCCCC4)cc1Cl | 105% (inactive) | 0.9 | 109 |
| CCCN(Cc1nc2cc(Cl)ccc2c(=O)[nH]1)C(=S)NC | 99% (inactive) | -0.3 | 99 |
| CCn1c(SCc2cc(=O)oc3cc(NC(C)=O)ccc23)nnc1-c1ccccc1 | 100% (inactive) | -0.5 | 111 |
| CCn1c2ccccc2c2cc(P(=S)(OC)OC)ccc21 | 81% (active) | -2.3 | 86 |
| O=C(NC1CCCCC1)c1ccc(-n2ccc3ccccc32)s1 | 100% (inactive) | -0.2 | 101 |
| COc1cc(C=Nc2c(C)n(C)n(-c3ccccc3)c2=O)ccc1OC(=O)c1ccco1 | 104% (inactive) | 0.5 | 102 |
| COc1cc(NC(=O)CN2CCN(S(=O)(=O)c3ccc(Br)cc3)CC2)cc(OC)c1 | 114% (inactive) | 1.5 | 102 |
| Cc1cc(C)c(C(=O)COC(=O)c2ccc(N(C)C)cc2)c(C)c1 | 104% (inactive) | -0.3 | 97 |
| CCOC(=O)c1c(NC(=O)c2cc(-n3cnnc3)ccc2Cl)sc2c1CCCC2 | 99% (inactive) | -0.5 | 100 |
| NC(=O)c1cccc(N2C(=O)c3ccccc3C2=O)c1 | 105% (inactive) | 0.2 | 102 |
| CCOC(=O)C1(C2(O)C(=O)c3ccccc3C2=O)CCCC1=O (stereo not given) | 75% (active) | -3.1 | 72 |
| Cc1[nH]nc2c1C1C(C2)C1(C)C (stereo not given) | 76% (active) | -7.4 | 105 |
| CCN(C(=O)CN1CCCCC1)c1nc2ccc(C)cc2s1 | 102% (inactive) | -0.3 | 103 |
| COc1nc(NCCO)nc(Nc2ccc(I)cc2C)n1 | 99% (inactive) | -1.2 | 94 |
| CCC1CN2CCC34c5ccccc5NC3C(C)C1CC24 (stereo not given) | 101% (inactive) | 0.3 | 104 |
| CCn1c(=O)c(=O)n(CC)c2cc(N3CCCCC3)c(NC(=O)c3ccc(Cl)cc3)cc21 | 90% (active) | -4.3 | 85 |
| O=C(Nc1cccnc1)C(=O)c1c(O)[nH]c2ccccc12 | 101% (inactive) | -0.1 | 105 |

| Structure (SMILES) | % elongation | z-score | % elongation [1] [%] |
| --- | --- | --- | --- |
| N#Cc1c(/N=C/c2c(O)[nH]c(=O)[nH]c2=O)sc2c1CCC2 | 110% (inactive) | 1.2 | 130 |
| CN(C)/C=N/N=C(\Cc1nc2ccccc2[nH]1)c1ccccc1 | 102% (inactive) | 0.2 | 106 |
| CC(NC(=O)Nc1cccnc1)N1C(=O)C2C3C=CC(C3)C2C1=O (stereo not given) | 100% (inactive) | -0.4 | 103 |
| Clc1nc(Nc2ccccc2)sc1/C=N/N1CCOCC1 | 149% (inactive) | 5.6 | 195 |
| CCNC(=O)C1CCCN(S(=O)(=O)N(CC)c2ccc(OCC)cc2)C1 (stereo not given) | 103% (inactive) | 0.5 | 105 |
| CC(C)c1ccc(NC(=O)Cn2c3ncccc3c(=O)n2-c2ccccc2)cc1 | 33% (active) | -5.2 | 49 |
| CC(C)CCSc1nc2ncn(C)c2c(=O)[nH]1 | 104% (inactive) | 0.4 | 108 |
| O=C(O)CN1C(=O)/C(=C2/OC(=O)c3ccccc32)SC1=S | 101% (inactive) | -0.1 | 99 |
| NS(=O)(=O)c1ccc(CCN(Cc2nc3ccsc3c(=O)[nH]2)Cc2nc3ccsc3c(=O)[nH]2)cc1 | 111% (inactive) | 1.1 | 110 |
| Cc1ccc(NC(=O)CC(=O)Nc2ccc(C)cc2)cc1 | 106% (inactive) | 0.3 | 102 |
| O=S(=O)(NC1CCCCC1N1CCCCC1)c1ccc(Cl)cc1 (stereo not given) | 104% (inactive) | 0.2 | 96 |
| Cc1ccc(C)c(NC(=O)C(c2ccccc2)N2CCCCC2C(N)=O)c1 (stereo not given) | 97% (inactive) | -0.5 | 103 |
| Cc1noc(C)c1CSc1nnc(-c2ccccc2Br)n1Cc1ccccc1 | 96% (inactive) | -0.6 | 102 |
| O=C(/C=C/c1c(Cl)nc2sccn12)NCc1ccc2c(c1)OCO2 | 97% (inactive) | -0.6 | 102 |
| O=C(NNc1ncnc2ccccc12)c1ccncc1 | 106% (inactive) | 0.6 | 101 |
| Cc1cc(Nc2ccc(Cl)cc2)c2ccccc2n1 | 92% (inactive) | -1 | 93 |
| Cc1cc(C(=O)COc2ccc(-n3ccnc3)cc2)c(C)n1-c1ccc2c(c1)OCO2 | 103% (inactive) | 0.1 | 107 |
| CCOC(=O)C1(C(=O)OCC)CCN(S(=O)(=O)c2ccc(C)cc2)c2ccccc2C1=O | 107% (inactive) | 0.2 | 102 |
| CC[N+](CC)=c1scc(-c2ccc(Cl)cc2)s1 | 102% (inactive) | -0.2 | 110 |
| Cc1ccccc1CN1CCN(CC(=O)NCc2cccs2)C1=O | 98% (inactive) | -0.7 | 103 |
| Cc1ccc(Cl)cc1NC(=O)C(C)n1nnc2sc(-c3ccccc3)cc2c1=O (stereo not given) | 65% (active) | -6.8 | 65 |
| COc1ccc(OCCOc2ccccc2F)cc1 | 104% (inactive) | 1.2 | 102 |
| CCSc1nsc(SCC)c1C(=O)O | 88% (active) | -1.5 | 96 |
| Cc1ccc2oc(=O)c3cc(C(=O)NC4CCCC4)sc3c2c1 | 104% (inactive) | 0.9 | 98 |
| CC1(C)CC(=O)C=C(Nc2sc3c(c2C#N)CCCC3)C1 | 98% (inactive) | -1 | 97 |
